PubChem BioAssay

Each compound was assayed against E3 ubiquitin-protein ligase XIAP (Homo sapiens) (UniProt P98170) (assay: small molecules binding XIAP protein – biophysical, small-molecule microarray, fluorescence 635 nm, primary screen (AID 1181;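 also: score merges 667 nm emission and signal to noise over triplicate slides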)). Conditions: higher = more signal.
Chain of E3 ubiquitin-protein ligase XIAP (Homo sapiens) (P98170 whole entry, looked up): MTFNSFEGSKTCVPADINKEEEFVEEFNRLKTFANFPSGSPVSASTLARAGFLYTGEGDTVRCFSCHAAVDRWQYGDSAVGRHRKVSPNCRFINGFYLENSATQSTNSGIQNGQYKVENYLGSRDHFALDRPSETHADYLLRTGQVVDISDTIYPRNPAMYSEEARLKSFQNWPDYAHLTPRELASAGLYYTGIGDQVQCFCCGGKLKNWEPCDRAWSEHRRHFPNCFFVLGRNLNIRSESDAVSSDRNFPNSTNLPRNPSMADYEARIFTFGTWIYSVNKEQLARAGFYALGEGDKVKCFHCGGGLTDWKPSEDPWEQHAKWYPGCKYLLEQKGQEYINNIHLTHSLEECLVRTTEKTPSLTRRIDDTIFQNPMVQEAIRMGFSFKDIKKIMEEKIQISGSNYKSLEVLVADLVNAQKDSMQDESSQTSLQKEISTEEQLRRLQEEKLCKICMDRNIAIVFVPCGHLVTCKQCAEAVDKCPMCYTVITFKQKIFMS

Going from CN(C)CCCCNC(=O)[C@@H]1C[C@@H]2C(=O)N[C@@H](Cc3ccccc3)C(=O)N2[C@@H]1c1cccc(OCCO)c1 to CCCNC(=O)[C@@H]1c2ccccc2C(=O)N(C(C)C)[C@H]1c1ccc(CO)cc1, the composite z-score falls from 0.109 to -0.237.

Going from COc1ccc([Si](C)(C)[C@@H]2[C@@H](CCO)O[C@]3(C(=O)N(Cc4ccc(N5CCCCC5=O)cc4)c4ccccc43)[C@H]2C)cc1 to COC(=O)[C@@]1(Cc2ccc(OC)cc2)[C@H]2c3cc(C(=O)N(C)C)n(Cc4ccc(Cl)c(C(F)(F)F)c4)c3C[C@H]2CN1C(=O)c1ccccc1, the composite z-score rises from -0.184 to 0.216.

Going from COCCOC(=O)N1C(=O)[C@@]2(c3cc(C#CC4=CCCCC4)ccc31)[C@H](c1ccccc1OCCO)N1[C@H](c3ccccc3)[C@H](c3ccccc3)OC(=O)[C@H]1[C@@H]2C(=O)Nc1nc2ccccc2s1 to O=C1O[C@H](c2ccccc2)[C@H](c2ccccc2)N2[C@H]1[C@@H](C(=O)Nc1nc3ccccc3s1)[C@]1(C(=O)Nc3ccc(C#CC4(O)CCCCCC4)cc31)[C@H]2c1ccccc1OCCO, the composite z-score rises from 0.0304 to 0.25.

First: CCCCC(=C=CC[C@@H](O)c1ccccc1OCCO)C[C@@H](O)COCc1ccccc1
Second: C=C(CCCC)/C(=C/C[C@@H](OC(=O)c1ccncc1)c1ccccc1OCCO)c1cnc2ccccc2c1
The composite z-score of the first is higher: 0.0022 for the first, -0.0599 for the second.

Compared with Cc1ccc(S[C@]2(C(=O)NCC(F)(F)F)CC(=O)N(Cc3ccccc3)[C@@H]2c2ccc(CO)cc2I)cc1, O=C(NCC(F)(F)F)[C@@H]1c2ccccc2C(=O)N(Cc2cc(F)cc(C(F)(F)F)c2)[C@H]1c1ccc(CO)cc1 is lower in composite z-score: 0.0338 for the first, -0.126 for the second.

Compared with [N-]=[N+]=Nc1ccccc1C[C@]1(C(=O)N2CCOCC2)N=C(c2ccc(OCCCO)cc2)O[C@H]1c1ccccc1, C=CCNC(=O)[C@H]1[C@@H]2C(=O)O[C@@H](c3ccccc3)[C@@H](c3ccccc3)N2[C@@H](c2ccc(O)cc2)[C@]12C(=O)N(C(=O)OCCOC)c1ccccc12 is lower in composite z-score: 0.0761 for the first, -0.02 for the second.

First: O=C1OCC=C[C@H]2OC34C=CCN(Cn5nnc6ccccc65)C(=O)[C@H]3N(CCCO)C(=O)[C@@H]4[C@@H]12 (some centres not stated)
Second: COC(=O)[C@@]1(Cc2ccccc2)[C@H]2c3cc(C(=O)N(C)C)n(Cc4c(CO)[nH]cc(C)c4=O)c3C[C@H]2CN1C(=O)c1ccccc1
The composite z-score of the first is lower: -0.105 for the first, -0.0663 for the second.

First: CCCCCCCCCCC(O)C1C=CC2C(=O)N(C)C(=O)C2N1NC(=O)OC(C)(C)C (configuration not stated)
Second: NC(N)=NCCCn1cc(CNC(=O)[C@@H](N)Cc2ccccc2)nn1
The composite z-score of the first is higher: 0.109 for the first, 0.012 for the second.

Work on CCOC(=O)C1CCCCN1 (configuration not stated) yielded a composite z-score of -0.222.
